# The whole screen tested about 360,000 compounds, of which about 7,500 (2.1%) were called active. Not shown: some 20% with an inconclusive outcome. Shown is part of a subset that was picked to be rich in actives. Unmarked numbers belong to inactive results. Calls come from the whole dose curve; as a rule, active = well fitted inhibition curve with a large enough effect; inconclusive = small, poorly fitted or top-dose-only effect, or effect the other way; inactive = flat fitted curve, though single readings scatter.
# Test: Nrf2 qHTS screen for inhibitors; note: nearly all actives have a fitted effect of over 60% in size
# Details: A549 ARE-Fluc reporter, luciferase luminescence, 18-24 h; series mostly up to 46 µM; activity change, negative = inhibition: at the top concentration
# Method in brief: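 A549 ARE_Fluc cells (5000/well, 5% FBS OPTI-MEM) pre-incubated 2 h, then treated with compounds 18-24 h at 37C/5% CO2 in concentration-response. CellTiter-Fluor viability read first; BugLite luciferase luminescence after 15 min at room temperature gives Nrf2 activity.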
# % is set by controls: 0 for no effect and ±100 for the full control effect; potency is the fitted concentration of half-maximal effect.
SMILES,"activity change, negative = inhibition",Potency
COc1ccc(Cl)cc1-n1c(C)cc(C(=O)OCC(=O)N2CC(=O)Nc3ccccc32)c1C,,18.4 µM (active)
CN(Cc1cncn1C)c1ncnc2ccc(-c3ccc4c(c3)OCO4)cc12,0%,
CCCCCn1c(CCNC(=O)c2ccc(F)cc2)nc2ccccc21,6.85% [at 9.27 µM],
COc1ccc(C(=O)NC(=S)NNC(=O)CCc2ccccc2)cc1,,7.31 µM (active)
COC(=O)CSc1nc2ccccc2c(=O)n1Cc1ccccc1,4.16%,
Cc1ccccc1-c1cc(C(=O)NCc2cccs2)n(CC2CC(c3cccnc3)=NO2)n1 (stereo unspecified),,20.6 µM (active)
CCN(CC)S(=O)(=O)c1cc(C(=O)Nc2cc(S(=O)(=O)N3CCOCC3)ccc2N2CCCC2)ccc1F,2.43%,
CCC1(C)Cc2c(sc3nc4n(c(=O)c23)CCCS4)CO1 (stereo unspecified),1.02%,
CC1Cc2ccccc2N1S(=O)(=O)c1cccc(C(=O)NCC(c2ccco2)N2CCCC2)c1 (stereo unspecified),2.2%,
COc1cc(OC)cc(-c2c(-c3ccc(F)cc3)c3cc(-c4ccc5cc[nH]c5c4)ccc3n2C)c1,-11.2%,
O=C(CN1CCN(c2ccccn2)CC1)Nc1ccc(Br)cc1,-6.26%,
CCOC(=O)c1c(C)oc2nc(C)nc(N(CC(C)C)CC(C)C)c12,-23.4%,
O=C(NCCCNc1ccc([N+](=O)[O-])cc1Cl)c1ccccc1F,-0.648%,
CCN1CCC(N(Cc2ccc(F)cc2)C(=O)Nc2cc(C)ccc2C)CC1,0.308%,
O=C(CC1Sc2ccccc2NC1=O)NNc1ccc(Cl)c(Cl)c1 (stereo unspecified),-2.12%,
O=C(CNC(=O)c1ccccc1)OC(C(=O)Nc1cc([N+](=O)[O-])ccc1F)c1ccccc1 (stereo unspecified),17.1%,
CN1CCN(c2ccc(NC(=O)c3cc(Cl)c4c(c3)OCCO4)cc2)CC1,-2.22%,
CCOc1ccc(S(=O)(=O)N2CCN(C(=S)NCC3CCCO3)CC2)cc1 (stereo unspecified),-33.1%,
CCOc1ccccc1CNC(=O)c1ccc(-n2c(C)cc3c2CCC(C)C3)cc1 (stereo unspecified),9.8%,

SMILES,"activity change, negative = inhibition",Potency
COc1ccc(NS(=O)(=O)c2cccc(C(=O)NCCc3ccc(S(N)(=O)=O)cc3)c2)cc1,5.04%,
CCOC(=O)c1ccccc1NC(=O)CSc1nc2c(sc(=S)n2CC)c(=O)[nH]1,-13.5%,
Cc1cccc(C)c1NC(=O)COC(=O)c1c(C)nn(-c2ccccc2)c1C,-16.5%,
Cc1cc(OCC(=O)NCC2(N(C)C)CCCCC2)cc(C)c1Cl,13.5%,
O=C(Cc1ccccc1)Nc1cccc(NC(=O)c2ccccc2)c1,,25.9 µM (active)
COc1ccc(S(=O)(=O)N2CCOCC2)cc1NC(=O)CSc1nnc(NC2CC2)s1,-0.078%,
Cc1cc2nnc(SCC(=O)N3CCN(c4ccccc4)CC3)n2c(N)n1,10.4%,
COc1ccc(C(=O)Oc2cc(/C=N/NS(=O)(=O)c3ccc(C)cc3)ccc2OC)cc1,,16.4 µM (active)
Cc1ccc(NS(=O)(=O)c2cccs2)cc1S(=O)(=O)N1CCCCCC1,,7.31 µM (active)
CC/C(=C\c1ccc(Cl)cc1)c1ccncc1,10.8%,
COc1ccc(S(=O)(=O)N2CCCCC2)cc1NC(=O)COc1ccccc1,-5.84%,
Cc1c(C(=O)N/N=C/c2ccccc2)[nH]c2c([N+](=O)[O-])cccc12,10.2%,
COC[C@@H]1NS(=O)(=O)c2ccc(Br)cc2O[C@H]1c1ccccc1,5.28%,
Cc1ccc(C)c(N2CCN(Cc3nnc(-c4ccccc4)o3)CC2)c1,0.374%,
O=C(Nn1c(-c2ccccc2)nc2ccccc2c1=O)c1ccc([N+](=O)[O-])cc1,-12.6%,
CCN(CC)S(=O)(=O)c1cccc(NC(=O)c2ccc(S(=O)(=O)N3CCCC3)cc2)c1,,23.1 µM (active)
O=C(Nc1cc(S(=O)(=O)N2CCCCC2)ccc1Cl)C1COc2ccccc2O1 (stereo unspecified),-17.2%,
CCc1ccc(Oc2coc3cc(OC(=O)c4cc5ccccc5oc4=O)ccc3c2=O)cc1,,4.61 µM (active)
O=C(Nc1ccc(NC(=O)c2ccc3c(c2)OCO3)cc1)c1cccc(Cl)c1,3.66%,

SMILES,"activity change, negative = inhibition",Potency
Cc1nc2ccc(NC(=O)c3cccc(S(=O)(=O)N4CCOCC4)c3)cc2s1,,18.4 µM (active)
NC1=NOC(=O)C1C1CCCCC1 (stereo unspecified),-7.5%,
COc1ccc(N2CCN(Cc3nc4c(c(=O)[nH]c(=O)n4C)n3Cc3ccc(Cl)cc3)CC2)cc1,2.8%,
COc1cccc(CNC(=O)c2n[nH]c3ccccc23)c1,-2.22%,
Cc1ccc(F)cc1NC(=O)CCSc1nc(-c2ccco2)cc(C(F)(F)F)n1,-13.2%,
COc1ccccc1C(=O)NCCC(=O)N(C)Cc1cccnc1,6.48%,
COc1ccc(-c2cc(NCc3ccc(F)cc3)n3cnnc3n2)cc1,-20.5%,
Cc1ccc(NC(=O)CN(C)C(=O)c2cccc(S(=O)(=O)N3CCCC3)c2)cc1,0.0961%,
Cc1ccccc1CS(=O)(=O)CC1Nc2ccc(C(=O)NCc3ccc(Cl)cc3)cc2NC1=O (stereo unspecified),21.9%,
O=C1N[C@@H](c2ccccc2)COC(=O)[C@H](Cc2ccc(F)cc2)C/C=C\C[C@@H]1CC(=O)N(CCO)Cc1ccccc1,-25.7%,
Cc1cc(C)cc(NC(=O)CSc2oc(-c3ccccc3)nc2S(=O)(=O)c2ccc(Cl)cc2)c1,4.62% [at 9.27 µM],
N#CN1CCC(NS(=O)(=O)c2cccc(F)c2)C1 (stereo unspecified),14.3%,
Fc1ccc2[nH]c3c(N4CCSCC4)ncnc3c2c1,,18.4 µM (active)
O=C(Cc1ccccc1)NC(=S)Nc1ccc(N2CCCCC2)cc1,9.44%,
CCOC(=O)C1CCN(C(=O)CSc2c3c(nc4ccc(Cl)cc24)CCCC3)CC1,-0.463%,
CC(Nc1ccc([N+](=O)[O-])cc1[N+](=O)[O-])c1ccccc1 (stereo unspecified),-22.7%,
CCCn1c2ccccc2c2cnn(CC(=O)N(CC)c3cc(C)ccc3C)c(=O)c21,-4.38%,
CC(C)(C)C(=O)Nc1ccc(C(=O)N/N=C/c2ccccc2OC(=O)c2ccc(Cl)cc2Cl)cc1,,13 µM (active)

# Reference: PubChem BioAssay AID504444 (National Center for Advancing Translational Sciences (NCATS), 2011)
